Records with an inconclusive call do not appear. Active and inactive are the calls of the source. The call rests on the fitted dose curve; in most records, active means well fitted inhibition curve with a large enough effect in the signal ratio in the repeat runs (not every such curve was filed as active); inconclusive means weak or mixed curves, or effect the other way; inactive means no such curve, though single readings can be large or run the other way; the % refers to the signal ratio.
target: Vitamin D3 receptor (Homo sapiens) (UniProt P11473); test: qHTS assay to identify small molecule antagonists of the vitamin D receptor (VDR) signaling pathway (AID 743223); details: VDR-UAS-bla HEK293T, beta-lactamase FRET ratio, 16 h; series mostly up to 61 µM; activity change, negative = inhibition: at the top concentration
Sequence (P11473 whole entry, looked up): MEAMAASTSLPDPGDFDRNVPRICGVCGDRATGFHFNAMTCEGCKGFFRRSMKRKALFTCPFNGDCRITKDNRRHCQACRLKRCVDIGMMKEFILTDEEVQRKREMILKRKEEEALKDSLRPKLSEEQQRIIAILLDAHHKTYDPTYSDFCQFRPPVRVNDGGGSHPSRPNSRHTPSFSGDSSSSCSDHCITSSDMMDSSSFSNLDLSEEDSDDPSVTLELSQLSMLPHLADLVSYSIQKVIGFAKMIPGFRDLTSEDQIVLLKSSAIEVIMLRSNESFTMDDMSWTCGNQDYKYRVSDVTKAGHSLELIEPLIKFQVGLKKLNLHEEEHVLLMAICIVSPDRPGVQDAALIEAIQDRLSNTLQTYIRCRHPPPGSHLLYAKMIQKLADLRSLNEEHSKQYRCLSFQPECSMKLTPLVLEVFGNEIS
Summary of the method: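 Antagonist mode uses 1alpha,25-dihydroxyvitamin D3 at 3 nM final as stimulus. VDR-bla cells receive compounds in DMSO, incubate 16 h at 37C, then a beta-lactamase FRET substrate for 2 h at room temperature before fluorescence measurement.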
On the % scale 0 is the no-effect control and ±100 the full control effect; potency means the concentration at half of the fitted maximal effect.

SMILES	activity change, negative = inhibition	Potency
Nc1ccc2cc(S(=O)(=O)O)cc(O)c2c1N=Nc1ccccc1C(F)(F)F	6.13% (inactive)	
O=C(O)c1ccc(Cl)c(Cl)c1	-2.45% (inactive)	
CC(=O)OCC(C)OC(C)=O (stereo not given)	-1.43% (inactive)	
COc1cc(/C=C/C(=O)O[C@H]2CC[C@]34C[C@]35CC[C@]3(C)[C@@H]([C@H](C)CCC=C(C)C)CC[C@@]3(C)[C@@H]5CC[C@H]4C2(C)C)ccc1O	-0.97% (inactive)	
N#CC1(c2ccc(F)cc2)CCC(=O)CC1	-3.89% (inactive)	
O=C1c2ccccc2Cc2ccccc21	8.1% [at 78.8 µM] (inactive)	
CCCC(C)c1ccccc1O (stereo not given)	-9.32% (inactive)	
O=C(NO)C1(NS(=O)(=O)c2ccc(Oc3ccc(F)cc3)cc2)CCOCC1	-16.6% (inactive)	
CN(C)CCCOC1(Cc2ccccc2)CCCCCC1	12.5% (inactive)	
Cc1ccc(O)c(C(C)(C)C)c1		13.8 µM (active)
CCCCCCCCCCCCCCCC(=O)OC[C@H](O)[C@H]1OC(=O)C(O)=C1O	-0.717% (inactive)	
Nc1ccccc1O	13.3% (inactive)	
CNC(=O)c1ccccc1	7.11% (inactive)	
OCCCCCCCCCCCCBr	-8.58% [at 78.8 µM] (inactive)	
COC(=O)c1cc(Cl)ccc1OC	-0.804% (inactive)	
CCCC1O[C@@H]2C[C@H]3[C@@H]4CCC5=CC(=O)C=C[C@]5(C)[C@H]4[C@@H](O)C[C@]3(C)[C@]2(C(=O)CO)O1 (stereo not given in full)	4% (inactive)	
CCCCCCCCCCC=O	-13.4% [at 78.8 µM] (inactive)	
Clc1ccc2nsnc2c1NC1=NCCN1	-7.99% (inactive)	
CC(C)(C)C(=O)OCOC(=O)[C@@H]1N2C(=O)[C@@H](NC(=O)[C@H](N)c3ccccc3)[C@H]2SC1(C)C	1.11% (inactive)	
ON=C1CCCC1	1.15% [at 78.8 µM] (inactive)	

Source: PubChem BioAssay (Tox21)
